# Measured values: PubChem BioAssay (Tox21)
# Inconclusive results are not listed. Values without a mark were called inactive. The source made the active and inactive calls. Calls follow the shape of the dose curve; as a rule, active = well fitted cell-killing curve with a large enough effect in the repeat runs (not every such curve was filed as active); inconclusive = weak or mixed curves, or effect the other way; inactive = no such curve, though single readings can be large or run the other way.
# Assay: qHTS assay to identify small molecule antagonists of the estrogen related receptor signaling pathway with the pleiotropic PPARgamma coactivator (PGC) from Tox21 10K library - cell viability counter screen (AID 1224840); also: nearly all actives have a fitted effect of over 40% in size
# Conditions: PGC/ERR reporter cells viability, CellTiter-Fluor, 17.5 h; series mostly up to 92.4 µM; viability change, negative = cytotoxic: at the top concentration
# Excerpt: National Center for Advancing Translational Sciences [NCATS]
# NIH Chemical Genomics Center [NCGC]
# U.S. Environmental Protection Agency [EPA]
# National Institutes of Environmental Health Sciences [NIEHS]
# National Toxicology Program [NTP]
# U.S. Food and Drug Administration [FDA]
# Estrogen related receptors (ERRs), the first orphan nuclear receptors discovered, play an important role in the control of cellular energy metabolism. ERRs are required for high-energy production in response to the environmental challenges. The pleiotropic PPARgamma coactivator (PGC) is a major partner of ERR and a key regulator in energy homeostasis. Together they have been implicated in the etiology of metabolic disorders such as Type 2 diabetes and metabolic syndrome. ERR-alpha was also identified as an adverse marker for breast cancer progression; ERR-alpha-positive tumors have a poor prognosis. To screen and to identify environmental compounds that perturb the ERR and PGC/ERR signaling pathways could provide valuable information for potential therapeutic or preventive measures in the treatment of metabolic disease. To differentiate true PGC/ERR antagonists or agonist from cytotoxic substances, the assay is multiplexed with cell viability assay.
# Tox21 Assay Protocol Summary:
# The PGC/ERR cells were dispensed at 2,000 cells/5 ul/well in 1536-well white plates using a Multidrop dispenser. After the assay plates were incubated at a 37 C/5% CO2 incubator for 6 hours, 23 nL of compounds dissolved in DMSO, positive and negative controls or DMSO only was transferred to the assay plate by a pin tool. The plates were incubated at 37 C for 17.5 hours. 1 ul/well of CellTiter-Fluor reagent was added into the assay plates using a Flying Reagent Dispenser. After 30-minute incubation at 37 C/5% CO2, the fluorescence intensity in the plates was measured using a ViewLux plate reader.
# % is scaled to controls: 0 for no effect and ±100 for the full control effect.
SMILES,"viability change, negative = cytotoxic",Potency
CS(=O)(=O)O,-4.48%,–
CCOC(=O)Nc1ccc(NCc2ccc(F)cc2)nc1N,-1.66% [at 42.5 µM],–
CN1CCN(c2cc3c(cc2F)c(=O)c(C(=O)O)cn3-c2ccc(F)cc2)CC1,-1.39% [at 42.5 µM],–
NCCc1cnc[nH]1,16.6% [at 42.5 µM],–
COc1ccccc1OCC(O)CN1CCN(CC(=O)Nc2c(C)cccc2C)CC1 (stereo not given),-3.54% [at 42.5 µM],–
Cc1c(O)cccc1O,15.7%,–
COc1nc(N)nc2c1ncn2[C@@H]1O[C@H](CO)[C@@H](O)[C@@H]1O,4.22% [at 42.5 µM],–
NC(CSCC(=O)O)C(=O)O (stereo not given),0.937% [at 42.5 µM],–
c1cnc(N2CCN(Cc3ccc4c(c3)OCO4)CC2)nc1,9.77% [at 42.5 µM],–
Cc1ccc(Cl)cc1Cl,5.3%,–
CN(C)CCCNCCCN(C)C,5.78%,–
O=C(CCCN1CCN(c2ccccn2)CC1)c1ccc(F)cc1,-0.382% [at 42.5 µM],–
CCOC(=O)c1cccc(N)c1,-3.22% [at 42.5 µM],–
CC(=O)CC(C)(C)C1CCCCC1,10.3%,–
Nc1nc2c(ncn2COC(CO)CO)c(=O)[nH]1,-0.478% [at 42.5 µM],–
CCCCC(CC)COC(=O)c1ccccc1O (stereo not given),-16.5% [at 42.5 µM],–
CC(C[N+](C)(C)C)OC(N)=O (stereo not given),13.8% [at 42.5 µM],–
CCOC(=O)c1c(C)n(C)c2ccc(O)cc12,-2.54% [at 42.5 µM],–
CO/N=C(/C(=O)N[C@@H]1C(=O)N2C(C(=O)OCOC(=O)C(C)(C)C)=C(C)CS[C@H]12)c1csc(N)n1,2.13% [at 42.5 µM],–
O=C1CCCCCCCCCCCN1,–,inactive

SMILES,"viability change, negative = cytotoxic",Potency
CCC(C)C1CCCCC1=O (stereo not given),9.13%,–
Cc1[nH]c(=O)c(C#N)cc1-c1ccc2nccn2c1,12.5% [at 42.5 µM],–
NC(=O)COCCN1CCN(C(c2ccccc2)c2ccc(Cl)cc2)CC1 (stereo not given),2.87% [at 42.5 µM],–
CC1(C)CO[C@@H](CC(=O)O)CN1,12.5% [at 42.5 µM],–
CC(C)OC(=O)c1ccccc1,3.53%,–
CCCCCCCCCCCCCCCCC,2.64%,–
COC(=O)c1c(Cl)c(Cl)c(C(=O)OC)c(Cl)c1Cl,–,inactive
NCCCNCCSP(=O)(O)O,11.6% [at 8.39 µM],–
CCCCCSCCCCC,-3.85%,–
O=C(O)CCCc1ccccc1,5% [at 42.5 µM],–
Nc1c[n+](N2CCOCC2)no1,-2.36% [at 42.5 µM],–
CO[Si](CCCOCC1CO1)(OC)OC (stereo not given),–,inactive
N=C(N)c1ccc(OCCCOc2ccc(C(=N)N)cc2)cc1,-7.16% [at 42.5 µM],–
CCOC(C)(C)C,-7.71%,–
FC1(F)C(F)(F)C(F)(F)C2(F)C(F)(F)C(F)(F)C(F)(F)C(F)(F)C2(F)C1(F)F (stereo not given),-0.602% [at 42.5 µM],–
O=C(O)COc1nn(Cc2ccccc2)c2ccccc12,10.2% [at 42.5 µM],–
CN1CCCC1,2.42%,–
Cc1cnc(NS(=O)(=O)c2ccc(N)cc2)nc1,14.5% [at 42.5 µM],–
NS(=O)(=O)c1cc(C(=O)NN2C[C@H]3[C@H]4CCC(C4)[C@H]3C2)ccc1Cl,-0.888% [at 42.5 µM],–
Cc1cccc(C)c1NC(=O)C(C)N (stereo not given),-6.01% [at 42.5 µM],–
